In ChEMBL document CHEMBL3988442, “University of Dundee, Small-Polar-MMV Screening Library” (2021):
In all, about 67,000 compounds went through this assay and about 300 (0.45%) showed an effect of 50% or more. The sample holds strong results, similar compounds and a random draw of the others, so the mix is not that of the screen.

molecular target: Polyketide synthase Pks13 (Mycobacterium tuberculosis (strain ATCC 25618 / H37Rv)) (UniProt I6X8D2); assay: Mycobacterium tuberculosis Polyketide synthase 13 Thioesterase (PKS13); type: functional; parameters: scale not given: in the data most compounds retested in dose-response had high values; conditions: 30 µM
Sequence (I6X8D2 whole entry): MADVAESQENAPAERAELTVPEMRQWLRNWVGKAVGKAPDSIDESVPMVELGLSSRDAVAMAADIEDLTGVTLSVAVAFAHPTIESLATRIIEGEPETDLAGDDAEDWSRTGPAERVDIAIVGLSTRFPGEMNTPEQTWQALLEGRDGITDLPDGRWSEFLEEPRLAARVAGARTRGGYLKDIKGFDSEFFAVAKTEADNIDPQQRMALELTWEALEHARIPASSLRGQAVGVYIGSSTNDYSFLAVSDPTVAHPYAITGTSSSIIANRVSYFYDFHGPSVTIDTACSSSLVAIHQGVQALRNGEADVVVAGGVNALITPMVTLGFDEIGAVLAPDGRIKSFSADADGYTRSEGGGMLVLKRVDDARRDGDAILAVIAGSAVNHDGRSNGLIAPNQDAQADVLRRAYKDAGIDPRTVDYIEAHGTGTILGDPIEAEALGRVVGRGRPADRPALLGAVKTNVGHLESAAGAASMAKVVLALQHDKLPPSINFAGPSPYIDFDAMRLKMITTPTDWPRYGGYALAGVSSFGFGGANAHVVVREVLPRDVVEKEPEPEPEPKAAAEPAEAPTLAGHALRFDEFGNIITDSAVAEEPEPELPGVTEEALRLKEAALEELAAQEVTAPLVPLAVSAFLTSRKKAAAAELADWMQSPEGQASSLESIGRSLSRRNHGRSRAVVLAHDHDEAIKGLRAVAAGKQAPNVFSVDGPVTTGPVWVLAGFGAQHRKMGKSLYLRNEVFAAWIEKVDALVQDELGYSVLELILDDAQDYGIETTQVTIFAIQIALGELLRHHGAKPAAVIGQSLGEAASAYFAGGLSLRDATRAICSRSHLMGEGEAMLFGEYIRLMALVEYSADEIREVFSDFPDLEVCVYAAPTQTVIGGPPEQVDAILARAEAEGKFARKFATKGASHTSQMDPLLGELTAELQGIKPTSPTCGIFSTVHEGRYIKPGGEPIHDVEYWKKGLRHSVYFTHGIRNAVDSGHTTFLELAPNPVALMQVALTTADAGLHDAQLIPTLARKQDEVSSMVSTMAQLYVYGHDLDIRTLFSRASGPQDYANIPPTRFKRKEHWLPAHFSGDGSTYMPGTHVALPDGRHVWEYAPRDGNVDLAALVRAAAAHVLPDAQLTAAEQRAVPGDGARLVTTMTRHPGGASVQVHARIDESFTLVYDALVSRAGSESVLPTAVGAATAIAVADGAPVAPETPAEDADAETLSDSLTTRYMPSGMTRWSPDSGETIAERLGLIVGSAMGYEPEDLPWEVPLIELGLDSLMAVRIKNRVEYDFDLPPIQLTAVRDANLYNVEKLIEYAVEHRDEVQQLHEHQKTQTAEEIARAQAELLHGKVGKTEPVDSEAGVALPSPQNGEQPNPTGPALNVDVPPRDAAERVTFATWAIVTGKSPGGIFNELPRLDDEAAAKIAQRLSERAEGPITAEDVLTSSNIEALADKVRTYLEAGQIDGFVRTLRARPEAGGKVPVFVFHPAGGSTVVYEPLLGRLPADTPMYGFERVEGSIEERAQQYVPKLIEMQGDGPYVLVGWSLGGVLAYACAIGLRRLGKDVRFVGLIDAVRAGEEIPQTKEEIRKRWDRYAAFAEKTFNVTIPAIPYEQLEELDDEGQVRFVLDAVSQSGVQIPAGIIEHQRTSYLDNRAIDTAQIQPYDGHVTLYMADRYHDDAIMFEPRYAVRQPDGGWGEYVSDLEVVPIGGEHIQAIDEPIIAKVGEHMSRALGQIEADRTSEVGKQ

SMILES	Percent Effect
CC(C)COC1CC2(CCN(C(=O)Cc3ccccn3)CC2)C1	0.268%
O=C1CC(c2ccc(O)cc2)c2sc(C(=O)O)c(-c3ccccc3)c2N1 (stereo unspecified)	-18.2%
OCC1(CCOc2ccccc2)CCCN(c2ccc(Cl)cn2)C1 (stereo unspecified)	56.5%
CN1CCC(NC(=O)c2cc(Cl)cc(Br)c2O)C1=O (stereo unspecified)	11.2%
Cc1ccoc1C(=O)N1C[C@@H]2[C@@H](C1)OCC(=O)N2Cc1cccnc1	-9.46%
c1cnn(CCCO[C@@H]2CC[C@H]3[C@H]2OCCN3CC2CC2)c1	-15.8%
c1cnc(NC[C@H]2OC[C@@H]3CCN(Cc4ccsc4)C[C@@H]32)nc1	-14%
O=C(C1CC(F)(F)C1)N1C[C@@H]2CN(Cc3ccoc3)CCO[C@@H]2C1	-7.81%
N#Cc1ccc(C(=O)O)nc1/C=C/c1cccc(F)c1	-26.4%
CCS(=O)(=O)N1CCC(CSc2ccccc2)C1 (stereo unspecified)	9.93%
CC(=O)N1CCS(=O)(=O)[C@@H]2CCN(CC(C)C)CC[C@@H]21	-16.8%
CCOCCOCc1cccc(CNc2cncc(-n3cccn3)n2)c1	53.8%
CC(C)NC(=O)c1cc2c(nc1N(C)C)CCN(S(=O)(=O)C1CC1)CC2	33.7%
CNC(=O)c1cc2c(nc1NCC1CC1)CCN(c1ncccn1)CC2	9.04%
N#Cc1c(N2CCCN(C3CCOCC3)CC2)nc2ccccn12	95.8%
Cc1ccc2nc(-c3cnc(N)nc3)cc(C(=O)N(C)C)c2c1	1.85%
Cc1occc1C(=O)N1C[C@@H]2CCCO[C@@H]2[C@H](NC(=O)CC2CC2)C1	-0.923%
Cc1cc(OCc2cccc(F)c2)ccc1NC(=O)C(C)NC(N)=O (stereo unspecified)	-1.33%
CS(=O)(=O)N1CCN2C(=O)N(C3CCCCC3)C[C@H]2C1	3.48%
Cn1cnc(-c2nc(C(=O)NCCN3CCCC3)c3ccccn23)c1	18.6%
Cc1cscc1C(=O)Nc1cc(CSCCO)ccn1	11.8%
Cc1cc(-c2cnc(NC3CCCCC3)nc2-c2ccco2)on1	15%

SMILES	Percent Effect
CN(C)c1nccc(N2CCO[C@H]3CN(Cc4ccco4)C[C@H]32)n1	-3.24%
CCc1cnc(N2C[C@H]3CCCC(N(C)Cc4ccccn4)[C@H]3C2)nc1 (stereo partly specified)	-25%
O=C1CN([C@@H]2CC[C@@H](NS(=O)(=O)c3ccccc3F)[C@H]2O)CCN1	-2.59%
N#Cc1c(N2CCN(CC3CCOC3)CC2)nc2ccccn12 (stereo unspecified)	5.84%
COCCN1CC[C@H]2CN(c3cc(OC)ncn3)C[C@@H]2C1=O	25.2%
Cc1noc(C)c1CN1CC[C@H]2C[C@@H](c3ccncn3)O[C@@H]2C1	-34.7%
Cc1cc(CN2CCN(CC3CC3)[C@@H]3CS(=O)(=O)C[C@@H]32)ccc1F	-14.2%
Cc1ncc2c(n1)CCN(CCCc1nc3ccccc3o1)C2	0.614%
N#Cc1ccc(C(=O)O)nc1/C=C/c1cccc(Cl)c1	51.4%
CN(C)C[C@@H]1CN(C(=O)c2cc(F)ccc2F)C[C@@H]1CO	-27.8%
O=C(c1ccoc1)N1CC[C@@H]2O[C@@H](COCc3ccncc3)CC[C@@H]21	-10.6%
CCC1(C)Cc2ccccc2-c2nc(NCCCO)nc(O)c21 (stereo unspecified)	37.9%
CS(=O)(=O)N1CCCC1c1cccc(Cc2ccccc2F)n1 (stereo unspecified)	51.8%
CCC(C)Nc1ccc(-c2nc(-c3cccc(OC)c3OC)no2)cn1 (stereo unspecified)	69.5%
CN(C)C[C@H]1OC[C@@H]2CCN(C(=O)c3ccc[nH]3)C[C@@H]21	11.4%
O=C([C@@H]1COC[C@H]2CN(CC3CCCC3)C[C@H]21)N1CCOCC1	-31.7%
Cc1cccc2cc(CNCCCN3CCOCC3)c(=O)[nH]c12	-21.5%
CNc1cncc(C2CCCN2C(=O)Cn2c(=O)oc3ccccc32)n1 (stereo unspecified)	130%
COc1cccc(-c2ccnc3nc(N4CCCCC4)[nH]c(=O)c23)c1	-83.6%
O=C(c1cnn2ccccc12)N1CCCC(OCc2ccccn2)C1 (stereo unspecified)	-9.11%
Cc1noc([C@H]2C[C@H]3CN(C(=O)Cc4ccsc4)CC[C@H]3O2)n1	-10.9%
CCOc1cc(/C=C/c2ncc(C(=O)O)s2)cc(Br)c1O	59.8%

SMILES	Percent Effect
O=C(OCC1CCCN(C(=O)c2ccccc2)C1)c1cscn1 (stereo unspecified)	10.2%
CS(=O)(=O)c1ccc(-c2nc(C(=O)N3CCCC3)n3ccccc23)cc1	74.1%
CCc1noc(CNc2ccc(CC(=O)N3CCSCC3)cc2)n1	-12.3%
O=C1[C@@H]2CCN(Cc3ccoc3)C[C@@H]2OCCN1c1cccnc1	-7.12%
CN(C)C(=O)[C@]12CCCN(CC3CC3)C[C@H]1CN(c1ccccn1)C2	-21.7%
O=C(c1cnccn1)N1CCN2C[C@H](Oc3cccc(F)c3)C[C@H]2C1	-42.7%
Cc1ccc(N2CCO[C@H]3CN(Cc4cc(C)on4)CC[C@H]3C2=O)cn1	-3.21%
Cc1cc(C(=O)N2C[C@@H]3OCCN(CCN4CCCC4)[C@@H]3C2)c(C)o1	-5.69%
CCc1ccc(CN2CC[C@H]3C[C@H](c4nnc(C)[nH]4)O[C@@H]3C2)o1	32%
CN(C)C(=O)c1cn[nH]c1C1(C)CCN(c2ncccn2)CC1	72.9%
CS(=O)(=O)N1CC[C@H]2OCC[C@@]2(C(=O)NCc2ccccn2)C1	-5.05%
COc1ccc(NC(C)C(=O)N2CCN(c3ccccc3)CC2)cn1 (stereo unspecified)	31.4%
O=C1CC[C@H]2[C@H](CCN2c2ccccn2)N1CC1CCOCC1	-8.5%
COCCN1C[C@H]2[C@@H](C1)N(C(=O)COc1ccccc1)CC[C@H]2OC	-22.6%
CCS(=O)(=O)N1C[C@H]2CN(c3cnn(C)c3)C(=O)[C@H]2C1	-4.27%
COCCC(=O)N1C[C@H]2CN(Cc3cccnc3)C(=O)[C@H]2C1	-37.5%
CC(C)CNC(=O)N1CC[C@@H]2CN(Cc3cccnc3)S(=O)(=O)[C@@H]2CC1	-16.3%
Cc1cccn2c(=O)cc(CSCC(=O)Nc3nnc(C(C)C)s3)nc12	98.2%
O=C(C[C@@H]1COC[C@H]2CN(C3CCC3)C[C@@H]12)NCc1cccnc1	0.641%
O=C(Nc1ccccc1)N1C[C@H]2C[C@H](C(=O)N3CCCC3)[C@@H](C1)O2	-39.5%
CC(C)Nc1nc2c(cc1C(=O)NCC1CC1)CCN(C)CC2	90.8%
O=C1CO[C@H]2CN(Cc3cccnc3)C[C@H]2N1	0.623%

SMILES	Percent Effect
Cc1noc([C@@]23CCO[C@@H]2CCN(Cc2scnc2C)C3)n1	-8.64%
CNC(=O)c1cc2c(nc1NCC1CC1)CCN(c1ccncn1)CC2	-246%
COc1cc2nc(NCc3cc(C)on3)nc(N)c2cc1OC	78.9%
CCS(=O)(=O)N1C[C@@H]2CN(Cc3ccco3)CCO[C@@H]2C1	-0.26%
Cc1ccc(CN2CC[C@H]3NC(=O)CC[C@@H]32)o1	-15.3%
CNC(=O)c1cc2c(nc1NCC1CC1)CCNCC2	81.7%
COC(=O)NCC(=O)NCC(C)(C)c1cccc(C(F)(F)F)c1	-4.12%
CN(C)C(=O)[C@H]1C[C@@H]2CCN(C3CCOCC3)C[C@H]2O1	-11.1%
CNC(=O)c1cc2c(nc1NCC(C)C)CCN(c1ccncn1)CC2	94.4%
O=C(c1ccco1)N1C[C@H]2CN(Cc3cccc(F)c3)C(=O)[C@H]2C1	-4.13%
CNC(=O)N1CCc2cc(C(=O)N(C)C)c(NCC3CC3)nc2CC1	4.02%
CC(C)NC(=O)N1CCCn2cnc(CN3CCCC3=O)c2C1	-40.2%
O=C1[C@H]2CN(c3ncccn3)C[C@H]2CN1Cc1ccncc1	-2.04%
CC(=O)N1CCCC1c1ccc(-c2c(C)noc2C)cn1 (stereo unspecified)	-29.1%
CC(C)n1cnc(-c2nc(C(=O)NC3CC3)c3ccccn23)c1	22.1%
Cc1noc(C)c1C(=O)N1C[C@H]2CC[C@@H]1CN(c1cnccn1)C2	-13.5%
CCC1=N[C@@]2(CC[C@@H]3CN(S(=O)(=O)CC)C[C@@H]32)C(=O)N1CCOC	-31.3%
Cc1ccc(S(=O)(=O)n2ccn(C(=O)COc3ccccc3)c2=O)cc1	-1%
CC(C)c1cc(CN2CCC(N)CC2)no1	11.6%
O=C(Nc1nc2c(s1)CN(S(=O)(=O)C1CC1)CC2)c1ccc(Cl)s1	13.8%
COc1cccc(C(=O)N2CCc3c(nc(N)[nH]c3=O)C2)c1OC	-13.9%
CS(=O)(=O)CCCSc1n[nH]c(-c2ccc3c(c2)CCC3)n1	66.3%

SMILES	Percent Effect
CC1(NC(=O)Cc2csc(C(C)(C)C)n2)CCS(=O)(=O)C1 (stereo unspecified)	-0.313%
O=C(O)C1c2nc[nH]c2CCN1Cc1cc(-c2ccccc2)no1 (stereo unspecified)	-11.2%
CCOC(=O)[C@]12CCCN(Cc3ccsc3)C[C@H]1CN(CCOC)C2	-32.4%
c1cnc(N2CCOCC3(CCCN(CC4CC4)C3)C2)cn1 (stereo unspecified)	2.73%
O=C(c1cscn1)N1CC[C@H]2[C@@H]1CCC(=O)N2c1ccccc1	-9.46%
O=C(NC1CC1)[C@@H]1C[C@@H]2CCN(Cc3ccoc3)C[C@@H]2O1	-9.29%
CSCc1ccc(N2CCC(C(O)Cc3ccccc3)CC2)nc1 (stereo unspecified)	101%
CNCCNc1ccc(-c2nc(-c3cccc(OC)c3OC)no2)cn1	-36.1%
CN(C)c1ccc(C(=O)NCc2ccc(N3CCOCC3)cc2)cn1	-1.83%
CC(C)c1cc(C(F)(F)F)n2nc(CCC(=O)O)nc2n1	5.23%
CCn1cc(-c2cc(-c3cc(CN(C)C)cs3)nc(N)c2C#N)c(C)n1	76.9%
O=C(CSc1nccc(-c2ccc3c(c2)OCO3)n1)N1CCOCC1	26.7%
CN(C)c1ccc(C(=O)N2CCN(C(=O)N3CCCCC3)CC2)nn1	65.3%
N#Cc1cc2c(=O)n(CC(O)C(F)(F)F)ccc2[nH]c1=O (stereo unspecified)	-25.1%
O[C@@H]1C[C@@](CNCC2CC2)(COc2cccnc2)C[C@@H]1O	-28.2%
CNC(=O)CN1CC[C@H]2CN(C(=O)c3cccc(C)c3)C[C@H]2C1	-11%
Cc1noc(C)c1CN1C(=O)[C@H]2CC[C@@H]1CN(Cc1cscn1)C2	7.07%
COC(=O)C(C)(C)NC(=O)c1cnc(C(C)(C)C)s1	-10.1%
